PubChem BioAssay AID1159580 (chemical genetic matrix, 2015)
Several values for one entry are separate records, joined by “and”; a condition that tells them apart may be missing. Equal entries are not always repeated. The campaign covered roughly 5,500 compounds. About 2,000 (36%) were called active. About 18% were inconclusive and are not listed. No stated cut-off is given here; in the data, active means normalized growth mostly below about 0.91 (no sharp cut-off); inconclusive means no clear call, values can overlap the other calls; inactive means mostly above about 0.92. This is one part of the list.

Experiment: chemical genetic growth profiling, strain panel (AID 1159580);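 further: tested at 20 µM; growth read once vehicle control cultures reached saturation at 30 °C; 1 = growth at the plate median or of vehicle wells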
Conditions: S. cerevisiae deletion strains, growth OD

Measured: normalized growth

CN[C@@H](C)[C@@H](O)c1ccccc1
inactive: locus YAL021C, strain ccr4, stronger effect = lower value 0.987 | locus YAL026C, strain drs2, stronger effect = lower value 0.995 | locus YAL030W, strain snc1, stronger effect = lower value 0.995 | locus YBL061C, strain skt5, stronger effect = lower value 0.992 | locus YBR009C, strain hhf1, stronger effect = lower value 1.02 | locus YBR021W, strain FUR4, stronger effect = lower value 1.01 | locus YBR023C, strain chs3, stronger effect = lower value 0.981 | locus YBR171W, strain sec66, stronger effect = lower value 0.993 | locus YBR229C, strain ROT2, stronger effect = lower value 0.949 | locus YBR231C, strain swc5, stronger effect = lower value 0.996 | locus YBR279W, strain paf1, stronger effect = lower value 1 | locus YCL011C, strain gbp2, stronger effect = lower value 0.971 | locus YCL016C, strain dcc1, stronger effect = lower value 0.987 | locus YCL029C, strain bik1, stronger effect = lower value 0.976 | locus YCL069W, strain vba3, stronger effect = lower value 0.995 | locus YCR088W, strain abp1, stronger effect = lower value 0.995 | locus YDL005C, strain med2, stronger effect = lower value 0.994 | locus YDL035C, strain GPR1, stronger effect = lower value 0.949 | locus YDL040C, strain nat1, stronger effect = lower value 1 | locus YDL074C, strain BRE1, stronger effect = lower value 1.01 | locus YDL101C, strain DUN1, stronger effect = lower value 1 | locus YDL185W, strain tfp1, stronger effect = lower value 0.961 | locus YDL192W, strain arf1, stronger effect = lower value 0.989 | locus YDR001C, strain nth1, stronger effect = lower value 0.996 | locus YDR069C, strain doa4, stronger effect = lower value 0.993 | locus YDR101C, strain arx1, stronger effect = lower value 0.998 | locus YDR137W, strain rgp1, stronger effect = lower value 0.982 | locus YDR159W, strain sac3, stronger effect = lower value 0.943 | locus YDR162C, strain NBP2, stronger effect = lower value 0.929 | locus YDR195W, strain ref2 0.977 | locus YDR297W, strain sur2, stronger effect = lower value 1 | locus YDR318W, strain mcm21, stronger effect = lower value 0.986 | locus YDR334W, strain swr1, stronger effect = lower value 1.01 | locus YDR335W, strain msn5, stronger effect = lower value 1 | locus YDR388W, stronger effect = lower value 0.992 | locus YDR392W, strain spt3, stronger effect = lower value 0.911 | locus YDR502C, strain sam2, stronger effect = lower value 1.01 | locus YEL003W, strain gim4, stronger effect = lower value 0.996 | locus YEL037C, strain rad23, stronger effect = lower value 0.985 | locus YEL061C, strain CIN8 (second series), stronger effect = lower value 0.989 | locus YEL061C, strain CIN8, stronger effect = lower value 0.989 | locus YER015W, strain faa2, stronger effect = lower value 1 | locus YER016W, strain bim1, stronger effect = lower value 0.984 | locus YER110C, stronger effect = lower value 0.987 | locus YER111C, strain swi4, stronger effect = lower value 0.996 | locus YER155C, strain BEM2 (second series), stronger effect = lower value 0.997 | locus YER155C, strain BEM2, stronger effect = lower value 0.999 | locus YER167W, strain BCK2, stronger effect = lower value 0.982 | locus YFR010W, strain ubp6, stronger effect = lower value 0.992 | locus YGL078C, strain dbp3, stronger effect = lower value 0.996 | locus YGL086W, strain mad1, stronger effect = lower value 0.996 | locus YGL167C, strain pmr1, stronger effect = lower value 1 | locus YGL173C, strain kem1, stronger effect = lower value 0.988 | locus YGL227W, strain vid30, stronger effect = lower value 0.982 | locus YGL240W, strain doc1, stronger effect = lower value 1 | locus YGL248W, strain PDE1, stronger effect = lower value 1.01 | locus YGL253W, strain hxk2, stronger effect = lower value 0.985 | locus YGR135W, strain pre9, stronger effect = lower value 0.989 | locus YGR252W, strain gcn5, stronger effect = lower value 1.01 | locus YHR013C, strain ard1, stronger effect = lower value 0.961 | locus YHR027C, strain rpn1, stronger effect = lower value 1 | locus YHR030C, strain SLT2, stronger effect = lower value 0.977 and 1.04 | locus YHR079C, strain IRE1 (second series), stronger effect = lower value 0.993 | locus YHR079C, strain IRE1, stronger effect = lower value 1.02 | locus YHR094C, strain hxt1, stronger effect = lower value 0.985 | locus YHR129C, strain ARP1, stronger effect = lower value 0.994 | locus YHR142W, strain chs7, stronger effect = lower value 0.976 | locus YHR200W, strain rpn10, stronger effect = lower value 0.984 | locus YIL066C, strain RNR3, stronger effect = lower value 0.926 | locus YIL073C, strain SPO22, stronger effect = lower value 0.973 | locus YIL125W, strain kgd1, stronger effect = lower value 0.987 | locus YIR030C, strain dcg1, stronger effect = lower value 0.996 | locus YJL092W, strain hpr5, stronger effect = lower value 0.999 | locus YJL095W, strain BCK1 (second series), stronger effect = lower value 0.994 | locus YJL095W, strain BCK1, stronger effect = lower value 1.06 and 1.01 | locus YJL115W, strain asf1, stronger effect = lower value 0.999 | locus YJL129C, strain trk1, stronger effect = lower value 1.01 | locus YJL134W, strain LCB3, stronger effect = lower value 0.98 | locus YJL154C, strain vps35, stronger effect = lower value 0.996 | locus YJL164C, strain tpk1, stronger effect = lower value 1 | locus YJL166W, strain qcr8, stronger effect = lower value 1.01 | locus YJL168C, strain set2, stronger effect = lower value 0.995 | locus YJL187C, strain SWE1 (second series), stronger effect = lower value 1.03 | locus YJR043C, strain POL32, stronger effect = lower value 0.938 | locus YJR066W, strain TOR1, stronger effect = lower value 0.982 | locus YKL009W, strain mrt4, stronger effect = lower value 0.998
